According to PubChem BioAssay AID1566 (Sanford-Burnham Center for Chemical Genomics, 2009):
About 1,800 (0.62%) of roughly 290,000 compounds were called active. Shown is part of a subset that was picked to be rich in actives. A number with no mark means an inactive call. Cut-off read from the data, not from the text of the source: active = inhibition above about 50%; inactive = the rest.

Assay: inhibition of NOD2-driven NF-kB reporter – cell-based, luminescence, uHTS, HEK293 (AID 1566)
Settings: HEK293 NOD2/NF-kB luciferase reporter, at 4 µM, stronger effect = higher value

Structure (SMILES)	inhibition
Cc1ccc(COc2ccc(-c3nnco3)cc2)cc1	-78.6%
O=C(Nc1ccc(N2CCOCC2)cc1)c1cnsn1	52.4% (active)
Cc1ccc(-n2c(C)cc(C3=NNC(=NC4CC4)SC3)c2C)cc1C	-57.3%
CC1CCN(c2ccc(S(=O)(=O)N3CCC(C)CC3)cc2N)CC1	50.3% (active)
Nc1cc(=O)[nH]c(SCC(=O)Nc2cccc([N+](=O)[O-])c2)n1	0.5%
O=C(COc1ccccc1)Nc1nc(-c2ccc(S(=O)(=O)N3CCOCC3)cc2)cs1	25.3%
O=C(CCS(=O)(=O)c1ccccc1)NC1CCCCC1	-43.9%
COc1ccc(CCNC(=O)Nc2cccc([N+](=O)[O-])c2)cc1OC	4.7%
C=CCc1cccc2cc(C(=O)Nc3cccc(C(=O)O)c3)c(=O)oc12	-0.7%
COCc1cc(Sc2ccc(OC)cc2)nc(-c2ccccc2)n1	18.2%
COc1ccc2[nH]c3c(N4CCN(Cc5ccc6c(c5)OCO6)CC4)ncnc3c2c1	3.4%
N#C/C(=C(/O)COC(=O)c1ccccc1O)c1nc2ccccc2s1	52.7% (active)
Cc1ccc(S(=O)(=O)N/N=C\c2ccc([N+](=O)[O-])o2)cc1C	33.4%
O=C(N/N=C/c1cccc(O)c1)C(=O)N1CCCCCC1	8.2%
CC(C)CN1CCN(CCCc2ccccc2)C(CCO)C1 (configuration not stated)	-35.5%
COc1ccc(-c2nsc3c(N4CCCCC4C)ncnc23)cc1 (configuration not stated)	86% (active)
Cc1cc2c(c(=O)o1)C(C(C)C)C(C#N)=C(N)O2 (configuration not stated)	6.9%
Cc1cc(C(=O)NCC2COc3ccccc3O2)c2ccccc2n1 (configuration not stated)	17.7%
COCCN1CN=C(NS(=O)(=O)c2ccc(C)cc2)NC1	6.3%
CN1C=CC(=C2C(=O)c3ccccc3C2=O)C=C1	-99%
CC1(C)CC1C(=O)Nc1ccc([N+](=O)[O-])cc1Br (configuration not stated)	9.5%
CCOC(=O)c1c(NC(=O)CSc2n[nH]c(-c3ccco3)n2)sc(C)c1C	11.6%
Cc1cc(C(=O)CN2C(=O)C3CC=CCC3C2=O)c(C)n1-c1ccccc1 (configuration not stated)	-109%
CC(C)(C)N=C1NN=C(c2ccc(Cl)cc2)CS1	-99%
COc1ccc(NC(=O)CN(c2ccc([N+](=O)[O-])cc2)S(=O)(=O)c2ccccc2)cc1	-17.8%

Structure (SMILES)	inhibition
COc1ccc(/C(N)=N/OC(=O)Cc2ccccc2[N+](=O)[O-])cc1	-2.6%
Cc1cc(C2=NNC(=NC3CC3)SC2)c(C)n1-c1ccccc1	90.5% (active)
Cc1cc(C)cc(OCC(=O)Nc2ccncc2)c1	29.4%
COc1ccc(-n2c(C)cc(C(=O)COc3ccc(C)nc3[N+](=O)[O-])c2C)cc1	-5.4%
COc1ccccc1C(=O)Nc1ccc(C(=O)O)cc1	-1.4%
CC(C)Nc1ncnc2ccc(Br)cc12	43%
Cn1c(C(=O)N2CCN(c3ccc(F)cc3)CC2)cc2ccccc21	1.5%
Cc1ccc2c(COC(=O)c3c(C)noc3C)cc(=O)oc2c1	0.4%
COc1cccc(C(=O)NNC(=O)C(=O)Nc2ccc(C)c(Cl)c2)c1	78.2% (active)
CCOC(=O)c1sc2nc(C)nc(NCc3ccc(F)cc3)c2c1C	45.8%
CC(C)(C)C1=CC(=O)C(N2CCOCC2)=CC1=O	14.9%
COc1ccc(-c2cc(=O)oc3cc(OC(C)C(=O)O)ccc23)cc1 (configuration not stated)	-5.9%
CCOC(=O)Cc1ccc(NC(=O)c2ccc([N+](=O)[O-])cc2)cc1	-1.9%
CCCCNC(=O)c1cn(CC)c2ccc(S(=O)(=O)N3CCCCCC3)cc2c1=O	-6.4%
CCOCCCNCc1cc(Br)ccc1OCc1ccccc1	19%
CC1CCCC(NCC(O)COC(c2ccc(F)cc2)c2ccc(F)cc2)C1C (configuration not stated)	0.7%
CCS(=O)(=O)N1CCN=C1SCc1cccc(F)c1	8.5%
COc1ccnc(Oc2ccccc2)c1C(=O)N/C=N/OCc1ccccc1F	2.7%
CCn1c(SCC(=O)Nc2nc(-c3ccc(C)cc3)cs2)nnc1-c1ccccc1	29%
CCOC(=O)CNC(=O)c1cc(-c2ccc3c(c2)OCCO3)oc1C	-25%
O=C(c1ccc(Br)c([N+](=O)[O-])c1)N1CCN(Cc2ccccc2)CC1	10%
CCc1c(C)nc2c(C)cccc2c1SCCC#N	12.6%
CCc1nc(SCC(=O)N2CCCc3ccccc32)c2oc3ccccc3c2n1	37%
COc1cc(/C=C2\C(=N)N3N=C(S(C)(=O)=O)SC3=NC2=O)cc(OC)c1OCCOc1cccc(C)c1	25.9%
Cc1csc2c(N3CCN(C(=O)Nc4ccccc4)CC3)ncnc12	34.1%

Structure (SMILES)	inhibition
O=C1NCC(CN(c2ccccc2)c2ccccc2)O1 (configuration not stated)	14.1%
Cc1ccccc1-c1cn(-c2ccccc2)c(=S)[nH]1	-47.3%
CCOC(=O)Cc1ccc(NC(=O)c2ccc(C(C)(C)C)cc2)cc1	61.9% (active)
CCCn1ncc(CN2CCC(Oc3ccc(C(=O)N4CCCC4)cc3)CC2)c1C	-37.8%
NC(=O)CSc1nc2ccccc2c(=O)n1Cc1ccccc1	5.3%
CSc1nc(N)c2c(C)c(C)sc2n1	-1.2%
O=C1/C(=C/c2cccnc2)CC/C1=C\c1cccnc1	1.3%
O=C(CSc1nc2ccccc2s1)N/N=C/c1ccc(C(=O)O)cc1	12.9%
Cc1c(OCC(=O)NC(Cc2ccc(Cl)cc2)C(=O)O)ccc2c3c(c(=O)oc12)CCCC3 (configuration not stated)	7.1%
COc1ccc(N2C(=O)C3C4C=CC(c5ccccc5)(C3C2=O)C2C(=O)N(c3ccc(OC)cc3)C(=O)C42)cc1 (configuration not stated)	8%
Cc1ccc(C(=O)N/C(=C\c2ccc(-c3ccccc3[N+](=O)[O-])o2)C(=O)NCCCN2CCOCC2)cc1	38.2%
Cc1ccc(C(=O)C[n+]2ccc3ccccc3c2)cc1	9%
CCOc1ccc(NC(=O)Nc2ccon2)cc1	-25.3%
Cc1ccc(C2/C(=C(/O)c3cnn(-c4ccccc4)c3C)C(=O)C(=O)N2CCN2CCOCC2)o1 (configuration not stated)	-58.4%
Cc1cc([N+](=O)[O-])ccc1NC(=O)C(C)N1CCN(c2ccccn2)CC1 (configuration not stated)	12%
O=C(O)CSc1ncnc2sc(-c3ccccc3)cc12	15.1%
Cc1ccc(NC(=O)C(CC(C)C)NC(N)=O)cc1Cl (configuration not stated)	-3.3%
CCOc1cccc(-c2nnc3sc(C4CCCCC4)nn23)c1	20.8%
Cc1nc(SCc2ccccc2)nc2c1CCC2	-57.5%
O=C(COc1ccccc1)Nc1ccccc1NS(=O)(=O)c1cccs1	11.6%
COc1cc(NC(=O)C2CCCCC2)c2ncccc2c1	7.2%
Cc1cc(=O)oc2c(C)c(OC(C)C(=O)Nc3ccc(N4CCC(C)CC4)cc3)ccc12 (configuration not stated)	3.4%
Cc1ccc(C(C#N)c2ccc3c(C(F)(F)F)cc(C(F)(F)F)nc3n2)cc1 (configuration not stated)	19.1%
O=C(O)c1ccc(Nc2nc3ccccc3nc2NS(=O)(=O)c2cccs2)cc1	7.1%
COc1ccc(NC(=O)c2cccc(OC(=S)N3CCOCC3)c2)cc1	18.5%

Structure (SMILES)	inhibition
COc1cc2ncnc(NCc3ccccc3)c2cc1OC	-17.4%
O=C(CN1C(=O)NC2(CCCC2)C1=O)N1CCN(S(=O)(=O)c2ccccc2Br)CC1	3.9%
O=C(CNc1ccc2ccccc2c1)N/N=C/c1ccc([N+](=O)[O-])o1	-4.1%
Cc1ccc2nc(NC(=O)c3ccccn3)sc2c1	76.3% (active)
CCc1oc2ccccc2c1C(=O)c1cc(Br)c(O)c(Br)c1	51.8% (active)
COC(=O)Cc1ccc(NC(=O)c2ccc(C)c(C)c2)cc1	-48.4%
O=C(CNC(=O)C1COc2ccccc2O1)N/N=C/c1ccc(O)cc1O (configuration not stated)	8.2%
CCc1ccc(N2CN(Cc3ccco3)CNC2=S)cc1	4.9%
C=CCc1cccc2cc(C(=O)Nc3ccccc3C(=O)O)c(=O)oc12	62.4% (active)
CCn1nc(C(=O)OCC(=O)c2cc(C)n(Cc3cccs3)c2C)c2ccccc2c1=O	-20.7%
CC(=O)Nc1cccc(-n2nnc(SCC(=O)Nc3ccccc3)n2)c1	0.6%
COc1cc(/C=N/N2CCN(Cc3ccc(C)cc3)CC2)cc(OC)c1O	2.5%
C=CCOC(=O)C1=C(C)NC(C)=C(C(=O)OCC=C)C1/C=C/c1ccccc1	-0.8%
CCc1nc2ccccc2n1CC(O)COCC1CC=CCC1 (configuration not stated)	-7.7%
CC(C)CCOc1cccc(OCC(=O)Nc2ccncc2)c1	60% (active)
Cc1ccc[n+](C(C)C(=O)c2ccc(-c3ccccc3)cc2)c1 (configuration not stated)	23.2%
NS(=O)(=O)c1ccc(CCNC(=O)c2ccc3ccccc3n2)cc1	-17.8%
Cc1ccc(NC(=O)c2cc(C)n(-c3cccc(C)c3)c2C)cc1	-26.4%
O=Nc1c2cc(-c3ccccc3)[nH]nc-2c2ccccc12	-167%
CC(=O)c1sc(NC(=O)C(C)C)nc1C	8.3%
Cc1ccc(OCC(=O)c2cc(C)c(C)cc2C)c([N+](=O)[O-])n1	12.2%
O=C(c1ccc2c(=O)n(-c3ccccc3)c(=O)[nH]c2c1)N1CCN(c2ccc(F)cc2)CC1	14.2%
